Experimental data reported in PubChem BioAssay AID1159580 (chemical genetic matrix, 2015).
Out of some 5,500 compounds screened, about 2,000 (36%) were called active. Not shown: some 18% with an inconclusive outcome. Rule as the data show it: active = normalized growth mostly below about 0.91 (no sharp cut-off); inconclusive = no clear call, values can overlap the other calls; inactive = mostly above about 0.92. This is one part of the list.

Experiment: chemical genetic growth profiling, strain panel (AID 1159580);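 also: tested at 20 µM; growth read once vehicle control cultures reached saturation at 30 °C; 1 = growth at the plate median or of vehicle wells; lower values mean less growth of the strain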
Settings: growth OD
[1] = S. cerevisiae deletion strains, locus YGR078C, strain PAC10, stronger effect = lower value
[2] = S. cerevisiae deletion strains, locus YNL128W, strain TEP1, stronger effect = lower value
[3] = S. cerevisiae deletion strains, locus YNL322C, strain KRE1, stronger effect = lower value
[4] = S. cerevisiae deletion strains, locus YHR030C, strain SLT2, stronger effect = lower value
[5] = S. cerevisiae deletion strains, locus YJL095W, strain BCK1, stronger effect = lower value

Measured: normalized growth

C[N+]1(C)CCc2cc3c(cc2[C@H]1[C@@H]1OC(=O)c2c1ccc1c2OCO1)OCO3
inactive: S. cerevisiae deletion strains, locus YAL040C, strain CLN3, stronger effect = lower value 0.982 | S. cerevisiae deletion strains, locus YDR150W, strain NUM1, stronger effect = lower value 0.997 | S. cerevisiae deletion strains, locus YER002W, strain NOP16, stronger effect = lower value 0.991 | [1] 1.01 | [2] 1 | S. cerevisiae deletion strains, locus YNL153C, strain GIM3, stronger effect = lower value 0.998 | S. cerevisiae deletion strains, locus YNL175C, strain NOP13, stronger effect = lower value 0.987 | S. cerevisiae deletion strains, locus YNL197C, strain WHI3, stronger effect = lower value 1.05 | S. cerevisiae deletion strains, locus YNL224C, strain SQS1, stronger effect = lower value 0.994 | [3] 1.01 | S. cerevisiae deletion strains, locus YOR083W, strain WHI5 (second series), stronger effect = lower value 1 | S. cerevisiae deletion strains, locus YPL055C, strain LGE1, stronger effect = lower value 1.01

CCCCCCCCCCCCCCCC(=O)OCC(O)CO (centres undefined)
inactive: [4] 1 | S. cerevisiae deletion strains, locus YHR079C, strain IRE1, stronger effect = lower value 0.99 | [5] 0.967 | S. cerevisiae deletion strains, locus YJR066W, strain TOR1, stronger effect = lower value 0.936 | S. cerevisiae deletion strains, locus YLR113W, strain HOG1, stronger effect = lower value 1 | S. cerevisiae deletion strains, locus YNL183C, strain NPR1, stronger effect = lower value 0.93 | S. cerevisiae deletion strains, locus YOR231W, strain MKK1, stronger effect = lower value 1.01 | S. cerevisiae deletion strains, locus YPL256C, strain CLN2, stronger effect = lower value 1.02

CCCCCCCCCCCC(=O)OCC(COP(=O)(O)OCC(O)COP(=O)(O)OCC(COC(=O)CCCCCCCCCCC)OC(=O)CCCCCCCCCCC)OC(=O)CCCCCCCCCCC (centres undefined)
active: S. cerevisiae deletion strains, locus YDL035C, strain GPR1, stronger effect = lower value 0.663 | S. cerevisiae deletion strains, locus YDL074C, strain BRE1, stronger effect = lower value 0.72 | S. cerevisiae deletion strains, locus YDL101C, strain DUN1, stronger effect = lower value 0.839 | S. cerevisiae deletion strains, locus YDR162C, strain NBP2, stronger effect = lower value 0.55 | S. cerevisiae deletion strains, locus YEL061C, strain CIN8, stronger effect = lower value 0.861 | S. cerevisiae deletion strains, locus YGL086W, strain mad1, stronger effect = lower value 0.927 | S. cerevisiae deletion strains, locus YGL248W, strain PDE1, stronger effect = lower value 0.876 | S. cerevisiae deletion strains, locus YGR229C, strain SMI1, stronger effect = lower value 0.181 | S. cerevisiae deletion strains, locus YHR129C, strain ARP1, stronger effect = lower value 0.902 | S. cerevisiae deletion strains, locus YIL066C, strain RNR3, stronger effect = lower value 0.633 | S. cerevisiae deletion strains, locus YIL073C, strain SPO22, stronger effect = lower value 0.524 | S. cerevisiae deletion strains, locus YJL187C, strain SWE1 (second series), stronger effect = lower value 0.703 | S. cerevisiae deletion strains, locus YJR043C, strain POL32, stronger effect = lower value 0.632 | S. cerevisiae deletion strains, locus YKL190W, strain CNB1, stronger effect = lower value 0.682 | S. cerevisiae deletion strains, locus YLR039C, strain RIC1, stronger effect = lower value 0.671 | S. cerevisiae deletion strains, locus YLR058C, strain SHM2, stronger effect = lower value 0.811 | S. cerevisiae deletion strains, locus YLR342W, strain FKS1 (second series), stronger effect = lower value 0.549 | S. cerevisiae deletion strains, locus YLR418C, strain cdc73, stronger effect = lower value 0.765 | S. cerevisiae deletion strains, locus YML016C, strain PPZ1, stronger effect = lower value 0.792 | S. cerevisiae deletion strains, locus YMR307W, strain GAS1, stronger effect = lower value 0.475 | [2] 0.589 | [3] 0.715 | S. cerevisiae deletion strains, locus YOL006C, strain TOP1, stronger effect = lower value 0.29 | S. cerevisiae deletion strains, locus YOR061W, strain CKA2, stronger effect = lower value 0.803 | S. cerevisiae strains, strain wild type, stronger effect = lower value 0.56
inactive: S. cerevisiae deletion strains, locus YBR021W, strain FUR4, stronger effect = lower value 0.99 | S. cerevisiae deletion strains, locus YBR229C, strain ROT2, stronger effect = lower value 0.967 | S. cerevisiae deletion strains, locus YCL029C, strain bik1, stronger effect = lower value 1.01 | S. cerevisiae deletion strains, locus YDL185W, strain tfp1, stronger effect = lower value 0.981 | S. cerevisiae deletion strains, locus YDL192W, strain arf1, stronger effect = lower value 0.972 | S. cerevisiae deletion strains, locus YDR101C, strain arx1, stronger effect = lower value 1.03 | S. cerevisiae deletion strains, locus YDR318W, strain mcm21, stronger effect = lower value 1 | S. cerevisiae deletion strains, locus YDR388W, stronger effect = lower value 1.01 | S. cerevisiae deletion strains, locus YDR502C, strain sam2, stronger effect = lower value 0.978 | S. cerevisiae deletion strains, locus YER110C, stronger effect = lower value 1.03 | S. cerevisiae deletion strains, locus YER155C, strain BEM2, stronger effect = lower value 1.02 | S. cerevisiae deletion strains, locus YER167W, strain BCK2, stronger effect = lower value 0.953 | S. cerevisiae deletion strains, locus YGL078C, strain dbp3, stronger effect = lower value 1.02 | [1] 0.879 | S. cerevisiae deletion strains, locus YGR135W, strain pre9, stronger effect = lower value 0.923 | S. cerevisiae deletion strains, locus YGR252W, strain gcn5, stronger effect = lower value 0.887 | [4] 0.965 | S. cerevisiae deletion strains, locus YHR079C, strain IRE1 (second series), stronger effect = lower value 1.04 | S. cerevisiae deletion strains, locus YHR094C, strain hxt1, stronger effect = lower value 1.03 | S. cerevisiae deletion strains, locus YHR200W, strain rpn10, stronger effect = lower value 0.995 | S. cerevisiae deletion strains, locus YIL125W, strain kgd1, stronger effect = lower value 1.03 | S. cerevisiae deletion strains, locus YIR030C, strain dcg1, stronger effect = lower value 1.03 | [5] 0.816 | S. cerevisiae deletion strains, locus YJL134W, strain LCB3, stronger effect = lower value 0.975 | S. cerevisiae deletion strains, locus YJL168C, strain set2, stronger effect = lower value 1 | S. cerevisiae deletion strains, locus YKL009W, strain mrt4, stronger effect = lower value 1.09 | S. cerevisiae deletion strains, locus YKL068W, stronger effect = lower value 1.03 | S. cerevisiae deletion strains, locus YKL085W, strain MDH1 (second series), stronger effect = lower value 1.01 | S. cerevisiae deletion strains, locus YKL085W, strain MDH1, stronger effect = lower value 1.01 | S. cerevisiae deletion strains, locus YKR001C, strain vps1, stronger effect = lower value 0.986 | S. cerevisiae deletion strains, locus YLR102C, strain apc9, stronger effect = lower value 1.02 | S. cerevisiae deletion strains, locus YLR262C, strain YPT6, stronger effect = lower value 0.798 | S. cerevisiae deletion strains, locus YLR268W, strain sec22, stronger effect = lower value 0.937 | S. cerevisiae deletion strains, locus YLR330W, strain CHS5, stronger effect = lower value 0.964 | S. cerevisiae deletion strains, locus YLR371W, strain rom2, stronger effect = lower value 0.971 | S. cerevisiae deletion strains, locus YML032C, strain rad52, stronger effect = lower value 1.03 | S. cerevisiae deletion strains, locus YML124C, strain tub3, stronger effect = lower value 1.02 | S. cerevisiae deletion strains, locus YMR078C, strain ctf18, stronger effect = lower value 1.02 | S. cerevisiae deletion strains, locus YMR223W, strain ubp8, stronger effect = lower value 0.962 | S. cerevisiae deletion strains, locus YMR263W, strain SAP30, stronger effect = lower value 0.923 | S. cerevisiae deletion strains, locus YNL067W, strain RPL9B, stronger effect = lower value 0.891 | S. cerevisiae deletion strains, locus YNL233W, strain BNI4, stronger effect = lower value 0.91 | S. cerevisiae deletion strains, locus YNL250W, strain rad50, stronger effect = lower value 1.02 | S. cerevisiae deletion strains, locus YNL271C, strain bni1, stronger effect = lower value 1 | S. cerevisiae deletion strains, locus YNL298W, strain CLA4, stronger effect = lower value 1.01 | S. cerevisiae deletion strains, locus YNL307C, strain MCK1, stronger effect = lower value 1.02 | S. cerevisiae deletion strains, locus YNR052C, strain pop2, stronger effect = lower value 0.975 | S. cerevisiae deletion strains, locus YOL012C, strain htz1 0.377 | S. cerevisiae deletion strains, locus YOL147C, strain pex11, stronger effect = lower value 1.02 | S. cerevisiae deletion strains, locus YOR069W, strain VPS5, stronger effect = lower value 0.951 | S. cerevisiae deletion strains, locus YOR136W, strain idh2, stronger effect = lower value 1.01 | S. cerevisiae deletion strains, locus YOR144C, strain elg1, stronger effect = lower value 1.01 | S. cerevisiae deletion strains, locus YOR184W, strain ser1, stronger effect = lower value 0.926 | S. cerevisiae deletion strains, locus YOR316C, strain cot1, stronger effect = lower value 1.02 | S. cerevisiae deletion strains, locus YPR119W, strain clb2, stronger effect = lower value 1.03 | S. cerevisiae deletion strains, locus YPR141C, strain kar3, stronger effect = lower value 1.02 | S. cerevisiae deletion strains, locus YPR163C, strain tif3, stronger effect = lower value 1.02 | S. cerevisiae deletion strains, locus YPR167C, strain met16, stronger effect = lower value 1.02 | S. cerevisiae deletion strains, strain wtn01, stronger effect = lower value 0.947
